Among the data in PubChem BioAssay (Tox21) are Potency and outcome values, retold here.

The structures appear in SMILES notation. Values joined by “and” are separate entries in the source; they are usually repeats but may differ in a detail not shown here. Identical values can stand only once. A number with no mark means an inactive call. Inconclusive results are not listed. Active and inactive are the calls of the source. Unless noted, the call rests on the fitted dose curve; in most records, active means well fitted curve in the direction sought with a large enough effect in the repeat runs; inconclusive means weak or mixed curves; inactive means no such curve, though single readings can be large; an effect the other way counts as inactive or inconclusive.

The target of assay [1] is Estrogen receptor beta (Homo sapiens) (UniProt Q92731). The assay is described as follows: qHTS assay to identify small molecule agonists of the estrogen receptor beta (ER-beta) signaling pathway (AID 1259377; active means well fitted activation curve with a large enough effect in the signal ratio in the repeat runs, not every such curve was filed as active; the % refers to the signal ratio). The method in brief: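 HEK293T ER-beta-UAS-bla; 2% charcoal-stripped FBS; cells pre-incubated 6 hr, compound 16 hr, 37C/5% CO2; LiveBLAzer B/G FRET substrate 2 h RT; fluorescence intensity read.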

Assay [2] has the same target. In words: qHTS assay to identify small molecule antagonists of the estrogen receptor beta (ER-beta) signaling pathway (AID 1259378; active means well fitted inhibition curve with a large enough effect in the signal ratio in the repeat runs, not every such curve was filed as active; the % refers to the signal ratio; further: potency means the concentration at half of the fitted maximal effect). The method in brief: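 Antagonist mode: compounds added to beta-lactamase reporter HEK293T ER-beta-UAS cells stimulated with E2 (1nM final), 16 hr at 37C. LiveBLAzer B/G FRET substrate, 2 hours room temperature, fluorescence read-out.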
(qHTS replaces the single test concentration by a dilution series.)

A short description of assay [3]: qHTS assay to identify small molecule agonists of the androgen receptor (AR) signaling pathway in the presence of an antagonist - cell viability counter screen (AID 1259379). Further: nearly all actives have a fitted effect of over 25% in size. Further: potency means the concentration at half of the fitted maximal effect. A digest of the protocol:
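MDA-kb2 human breast carcinoma cells (stable MMTV-luciferase, AR/GR responsive) were seeded 3,000 cells/well, pre-incubated 5 hr at 37C without CO2, then given 3.0uM nilutamide and compounds at 15 concentrations for 16 hr. Viability was read by CellTiter-Fluor fluorescence.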

A short description of assay [4]: qHTS assay to identify small molecule agonists of the estrogen receptor beta (ER-beta) signaling pathway - cell viability counter screen (AID 1259380). Further: nearly all actives have a fitted effect of over 30% in size. Further: potency means the concentration at half of the fitted maximal effect. The method in brief:
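ER-beta-UAS-bla HEK293T cells in medium with 2% charcoal-stripped FBS were preincubated 6 hr at 37C, dosed with compound in DMSO for 16 hr, then after the bla read, CellTiter-Glo was added for 30 min at room temperature; luminescence recorded.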

The nature of assay [5]: qHTS assay to identify small molecule antagonists of the estrogen receptor beta (ER-beta) signaling pathway - cell viability counter screen (AID 1259382). Further: nearly all actives have a fitted effect of over 55% in size. Further: potency means the concentration at half of the fitted maximal effect. A digest of the protocol: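 ER-beta-UAS-bla HEK293T cells (2,000/well, 2% charcoal-stripped FBS) were pre-incubated 6 hr at 37C, then given compound plus 1nM final 17-beta-estradiol for 16 hr. Viability was read in the same wells by CellTiter-Glo luminescence after 30 min at room temperature.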

For assay [6], the target named is Estrogen receptor (Homo sapiens) (UniProt P03372). The assay is described as follows: qHTS assay to identify small molecule agonists of the estrogen receptor alpha (ER-alpha) signaling pathway in the presence of an antagonist (AID 1259383; calls by dose curve; further: top concentration of the series differs between compounds; nearly all actives have a fitted effect of over 15% in size). A digest of the protocol:
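VM7Luc4E2 cells (endogenous full-length ER-alpha, 4×ERE-luciferase) were precultured 5 days in phenol red-free medium with 10% charcoal-stripped FBS, given 10.0nM ICI-182,780 (final), then treated with compounds at 15 concentrations for 22hr at 37C; luminescence read with ONE-Glo.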

Assay [7] in a line: qHTS assay to identify small molecule agonists or antagonists of the thyroid stimulating hormone receptor (TSHR) signaling pathway - wild type cell line counter screen (AID 1259384; calls by dose curve). The method in brief:
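Counter screen in untransfected Hek293: compounds (15-point titration, triplicate) plus phosphodiesterase inhibitor Ro20-1724 added after 18 h plating; 30 min RT. Intracellular cAMP via competitive d2/cryptate immunoassay, 1 h incubation.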

In assay [8] the target is Thyrotropin receptor (Homo sapiens) (UniProt P16473). The assay is described as follows: qHTS assay to identify small molecule antagonists of the thyroid stimulating hormone receptor (TSHR) signaling pathway (AID 1259385; calls by dose curve; further: nearly all actives have a fitted effect of over 20% in size). The method in brief: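 Antagonist mode: compound-treated TSHR-expressing HEK293 cells were stimulated with 1.5 ng/mL TSH (final) in presence of Ro20-1724 for 30 min at RT. HTRF cAMP detection after 1 h; each compound tested at 15 concentrations, triplicate.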

A short description of assay [9]: qHTS assay to identify small molecule agonists of the estrogen receptor alpha (ER-alpha) signaling pathway in the presence of an antagonist - cell viability counter screen (AID 1259386).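 Further: cells exposed to compounds for 22 h at 37 °C before the viability read; nearly all actives have a fitted effect of over 30% in size.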 Further: potency means the concentration at half of the fitted maximal effect. A digest of the protocol: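 VM7Luc4E2 cells (endogenous full-length ER-alpha, 4×ERE-luciferase) were held 5 days in phenol red-free medium with 10% charcoal-stripped FBS, plated, then given 10.0nM ICI-182,780 and compounds at 15 concentrations for 22hr at 37C; viability read by CellTiter-Fluor fluorescence.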

For assay [10], the target named is Progesterone receptor (Homo sapiens) (UniProt P06401). The assay is described as follows: qHTS assay to identify small molecule agonists of the progesterone receptor (PR) signaling pathway (AID 1346784; calls by dose curve; further: nearly all actives have a fitted effect of over 30% in size). The method in brief:
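Beta-lactamase reporter read-out: after 16 hr compound treatment at 37C and a further 2 hr at room temperature with LiveBLAzer B/G FRET substrate, fluorescence was measured in PR-UAS-bla HEK 293T cells grown in 2% charcoal-stripped serum.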

For assay [11] the target is unchanged. In words: qHTS assay to identify small molecule antagonists of the progesterone receptor (PR) signaling pathway (AID 1346795; active means well fitted inhibition curve with a large enough effect in the signal ratio in the repeat runs, not every such curve was filed as active; the % refers to the signal ratio; further: potency means the concentration at half of the fitted maximal effect). The method in brief: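 Read-out is fluorescence from the LiveBLAzer B/G FRET substrate, cleaved by a UAS-controlled beta-lactamase in PR-UAS-bla HEK293T cells after 16 hr exposure to compound plus 1 nM promegestone (final), followed by 2 hr at room temperature.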

A short description of assay [12]: qHTS assay to identify small molecule antagonists of the progesterone receptor (PR) signaling pathway - cell viability counter screen (AID 1346798). Further: nearly all actives have a fitted effect of over 50% in size. Further: potency means the concentration at half of the fitted maximal effect. The method in brief:
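HEK293T PR-UAS-bla, 2% charcoal-stripped FBS; 4 hr pre-plate; cpd + R5020, 16 h 37C; LiveBLAzer read first; then CellTiter-Glo 30 min RT, luminescence.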

A short description of assay [13]: qHTS assay to identify small molecule agonists of the progesterone receptor (PR) signaling pathway - cell viability counter screen (AID 1346799; calls by dose curve; further: nearly all actives have a fitted effect of over 45% in size). The method in brief:
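Luminescence from CellTiter-Glo, added after the beta-lactamase FRET read in the same wells, gave cytotoxicity in PR-UAS-bla HEK293T cells treated with compounds for 16 hr at 37C.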

Assay [14] is described as follows: qHTS assay to identify small molecule antagonists of the TGF-beta/Smad signaling pathway - cell viability counter screen (AID 1346824). Further: nearly all actives have a fitted effect of over 50% in size. Further: potency means the concentration at half of the fitted maximal effect. The method in brief:
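Cytotoxicity counter-screen run in the same wells as the beta-lactamase Smad reporter read: CellTiter-Glo luminescence after 30 min at room temperature. HEK 293T SBE-bla cells had 5 hr compound exposure at 37 C with TGF-beta1 (0.25 ng/mL stock).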

The nature of assay [15]: qHTS assay to identify small molecule agonists of the TGF-beta/Smad signaling pathway - cell viability counter screen (AID 1346829). Further: nearly all actives have a fitted effect of over 45% in size. Further: potency means the concentration at half of the fitted maximal effect. The method in brief:
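Luminescence from CellTiter-Glo, read after a 30 min room-temperature incubation, gives cell viability of SBE-bla HEK 293T cells treated 5 hr with compounds at 37 C.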

The nature of assay [16]: qHTS assay to identify small molecule agonists of the TGF-beta/Smad signaling pathway (AID 1346859; active means well fitted activation curve with a large enough effect in the signal ratio in the repeat runs, not every such curve was filed as active; the % refers to the signal ratio; further: series mostly up to about 77 µM). A digest of the protocol: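 SBE-bla HEK 293T, 4,000 cells/well, plated o/n; cpd in DMSO, 5 hr, 37 C/5% CO2; B/G FRET substrate 2 hr RT; ex 405, em 460/530 nm.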
The target of assay [17] is Thyrotropin-releasing hormone receptor (Homo sapiens) (UniProt P34981). In words: qHTS assay to identify small molecule antagonists of the thyrotropin-releasing hormone receptor (TRHR) signaling pathway (AID 1346877; active means well fitted inhibition curve with a large enough effect in the repeat runs, not every such curve was filed as active; further: series mostly up to about 51 µM). A digest of the protocol:
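TRHR-expressing HEK293 cells were seeded, cultured 18 h at 37 °C, then loaded with calcium dye for 2 h. Compounds were pre-incubated 5 min at room temperature before 1 nM TRH (final) was added, and kinetic fluorescence was recorded for 3 min.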

The target is the same in assay [18]. In words: qHTS assay to identify small molecule agonists of the thyrotropin-releasing hormone receptor (TRHR) signaling pathway (AID 1346891; calls by dose curve; further: series mostly up to about 58 µM). The method in brief:
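Intracellular calcium rise, read as fluorescence every second for 3 min, served as the agonist signal in dye-loaded HEK293 cells expressing TRHR; each compound ran at 15 concentrations in triplicate.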

The nature of assay [19]: Human pregnane X receptor (PXR) small molecule agonists, qHTS cell viability counter screen (AID 1346977). Further: nearly all actives have a fitted effect of over 50% in size. A digest of the protocol:
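PXR-Luc HepG2, 2,000 cells/well, 5% charcoal-stripped FBS; 5hr settle; cpd 24hr, 37C/5% CO2; CellTiter-Fluor at 23hr, read 1hr later (fluorescence).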

The target in assay [20] is Androgen receptor (Homo sapiens) (UniProt P10275). In words: qHTS assay to identify small molecule agonists of the androgen receptor (AR) signaling pathway in the presence of an antagonist (AID 1259381; calls by dose curve; further: nearly all actives have a fitted effect of over 15% in size). A digest of the protocol: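 MDA-kb2 human breast carcinoma cells carrying an MMTV-luciferase reporter (AR- and GR-responsive) were treated with compounds at 15 concentrations plus 3.0uM final nilutamide for 16hr at 37C without CO2; luminescence was read after ONE-Glo addition.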
Androgen receptor (Homo sapiens), sequence (P10275 whole entry, looked up): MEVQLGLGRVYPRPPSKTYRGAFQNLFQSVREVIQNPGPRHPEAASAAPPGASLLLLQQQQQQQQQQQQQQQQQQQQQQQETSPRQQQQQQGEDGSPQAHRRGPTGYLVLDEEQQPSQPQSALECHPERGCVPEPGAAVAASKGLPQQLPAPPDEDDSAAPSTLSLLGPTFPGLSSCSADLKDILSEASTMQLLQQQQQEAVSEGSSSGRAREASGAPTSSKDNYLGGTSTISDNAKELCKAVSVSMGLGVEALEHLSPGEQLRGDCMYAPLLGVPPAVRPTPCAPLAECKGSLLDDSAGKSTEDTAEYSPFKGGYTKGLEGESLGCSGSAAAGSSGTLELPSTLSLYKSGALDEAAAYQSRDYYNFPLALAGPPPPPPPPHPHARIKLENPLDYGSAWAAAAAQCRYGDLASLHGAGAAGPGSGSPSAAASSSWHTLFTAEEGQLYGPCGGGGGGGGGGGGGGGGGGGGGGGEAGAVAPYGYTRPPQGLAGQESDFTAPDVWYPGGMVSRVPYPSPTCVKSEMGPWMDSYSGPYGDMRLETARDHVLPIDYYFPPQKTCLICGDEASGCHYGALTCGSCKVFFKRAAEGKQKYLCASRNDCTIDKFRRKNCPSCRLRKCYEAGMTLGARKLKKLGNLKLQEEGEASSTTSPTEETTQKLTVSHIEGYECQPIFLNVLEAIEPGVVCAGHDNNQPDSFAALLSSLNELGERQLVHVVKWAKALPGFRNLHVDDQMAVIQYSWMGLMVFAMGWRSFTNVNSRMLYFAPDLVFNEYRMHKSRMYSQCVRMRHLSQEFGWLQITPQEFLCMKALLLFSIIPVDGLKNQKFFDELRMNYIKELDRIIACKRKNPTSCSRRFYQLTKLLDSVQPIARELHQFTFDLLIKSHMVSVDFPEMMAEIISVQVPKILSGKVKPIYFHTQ

Estrogen receptor (Homo sapiens), sequence (P03372 whole entry, looked up): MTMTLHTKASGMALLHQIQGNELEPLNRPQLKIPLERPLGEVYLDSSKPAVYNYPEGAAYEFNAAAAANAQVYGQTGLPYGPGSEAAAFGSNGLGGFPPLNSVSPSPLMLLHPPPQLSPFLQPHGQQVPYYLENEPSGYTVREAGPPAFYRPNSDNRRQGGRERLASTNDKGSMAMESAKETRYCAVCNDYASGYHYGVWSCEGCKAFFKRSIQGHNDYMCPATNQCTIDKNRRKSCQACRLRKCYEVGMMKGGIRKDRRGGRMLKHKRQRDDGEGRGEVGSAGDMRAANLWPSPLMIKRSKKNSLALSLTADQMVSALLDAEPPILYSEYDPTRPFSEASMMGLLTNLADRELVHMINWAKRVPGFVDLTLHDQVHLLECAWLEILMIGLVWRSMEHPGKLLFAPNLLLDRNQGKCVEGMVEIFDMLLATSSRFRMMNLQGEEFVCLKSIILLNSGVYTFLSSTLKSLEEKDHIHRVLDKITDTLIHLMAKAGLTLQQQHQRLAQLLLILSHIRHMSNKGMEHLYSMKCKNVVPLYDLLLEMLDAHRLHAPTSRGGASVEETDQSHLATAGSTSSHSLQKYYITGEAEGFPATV
Thyrotropin-releasing hormone receptor (Homo sapiens), sequence (P34981 whole entry, looked up): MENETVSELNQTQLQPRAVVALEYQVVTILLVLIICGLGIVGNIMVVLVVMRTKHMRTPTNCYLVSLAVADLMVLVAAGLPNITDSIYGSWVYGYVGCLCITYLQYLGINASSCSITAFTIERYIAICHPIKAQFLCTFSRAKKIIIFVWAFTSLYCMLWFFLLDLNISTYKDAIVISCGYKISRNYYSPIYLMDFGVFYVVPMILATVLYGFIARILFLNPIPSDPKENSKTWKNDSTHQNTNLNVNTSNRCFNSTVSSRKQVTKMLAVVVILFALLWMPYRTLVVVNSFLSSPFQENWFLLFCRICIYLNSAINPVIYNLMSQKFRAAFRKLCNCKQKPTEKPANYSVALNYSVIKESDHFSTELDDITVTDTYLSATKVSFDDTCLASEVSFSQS
Estrogen receptor beta (Homo sapiens), sequence (Q92731 whole entry, looked up): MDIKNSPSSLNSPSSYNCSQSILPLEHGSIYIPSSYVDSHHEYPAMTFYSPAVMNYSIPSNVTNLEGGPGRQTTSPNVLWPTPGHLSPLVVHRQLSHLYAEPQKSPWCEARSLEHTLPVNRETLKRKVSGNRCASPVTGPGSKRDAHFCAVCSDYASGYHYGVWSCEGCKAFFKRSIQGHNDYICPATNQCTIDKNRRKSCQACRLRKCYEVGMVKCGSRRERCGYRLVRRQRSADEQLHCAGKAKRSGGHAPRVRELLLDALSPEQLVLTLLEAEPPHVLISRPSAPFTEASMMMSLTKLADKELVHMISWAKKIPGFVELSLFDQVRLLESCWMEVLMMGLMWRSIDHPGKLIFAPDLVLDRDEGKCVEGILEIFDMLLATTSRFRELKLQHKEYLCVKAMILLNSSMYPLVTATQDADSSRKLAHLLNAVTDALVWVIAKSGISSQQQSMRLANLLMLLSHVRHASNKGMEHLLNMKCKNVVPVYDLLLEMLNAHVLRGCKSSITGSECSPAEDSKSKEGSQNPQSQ
Thyrotropin receptor (Homo sapiens), sequence (P16473 whole entry, looked up): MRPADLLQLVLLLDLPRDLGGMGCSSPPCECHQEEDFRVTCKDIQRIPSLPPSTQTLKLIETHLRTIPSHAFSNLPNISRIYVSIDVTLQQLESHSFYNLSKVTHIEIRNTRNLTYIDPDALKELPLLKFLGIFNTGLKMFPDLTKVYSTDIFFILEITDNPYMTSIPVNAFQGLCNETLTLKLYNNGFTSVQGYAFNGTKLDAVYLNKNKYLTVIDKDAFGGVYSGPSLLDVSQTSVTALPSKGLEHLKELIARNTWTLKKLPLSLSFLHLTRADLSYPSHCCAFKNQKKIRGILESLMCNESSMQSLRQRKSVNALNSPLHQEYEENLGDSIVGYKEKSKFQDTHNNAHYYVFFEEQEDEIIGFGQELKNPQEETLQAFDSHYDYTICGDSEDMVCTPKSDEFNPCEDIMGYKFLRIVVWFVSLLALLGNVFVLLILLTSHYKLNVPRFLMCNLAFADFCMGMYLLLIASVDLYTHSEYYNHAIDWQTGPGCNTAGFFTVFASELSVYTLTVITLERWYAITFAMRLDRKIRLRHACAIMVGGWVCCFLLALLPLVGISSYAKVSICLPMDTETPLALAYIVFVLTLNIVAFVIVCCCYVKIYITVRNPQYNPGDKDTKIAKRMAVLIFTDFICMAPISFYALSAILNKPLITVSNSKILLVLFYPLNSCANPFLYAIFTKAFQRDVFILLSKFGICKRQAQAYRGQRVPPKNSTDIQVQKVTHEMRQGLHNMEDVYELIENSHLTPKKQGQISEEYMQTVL
Progesterone receptor (Homo sapiens), sequence (P06401 whole entry, looked up): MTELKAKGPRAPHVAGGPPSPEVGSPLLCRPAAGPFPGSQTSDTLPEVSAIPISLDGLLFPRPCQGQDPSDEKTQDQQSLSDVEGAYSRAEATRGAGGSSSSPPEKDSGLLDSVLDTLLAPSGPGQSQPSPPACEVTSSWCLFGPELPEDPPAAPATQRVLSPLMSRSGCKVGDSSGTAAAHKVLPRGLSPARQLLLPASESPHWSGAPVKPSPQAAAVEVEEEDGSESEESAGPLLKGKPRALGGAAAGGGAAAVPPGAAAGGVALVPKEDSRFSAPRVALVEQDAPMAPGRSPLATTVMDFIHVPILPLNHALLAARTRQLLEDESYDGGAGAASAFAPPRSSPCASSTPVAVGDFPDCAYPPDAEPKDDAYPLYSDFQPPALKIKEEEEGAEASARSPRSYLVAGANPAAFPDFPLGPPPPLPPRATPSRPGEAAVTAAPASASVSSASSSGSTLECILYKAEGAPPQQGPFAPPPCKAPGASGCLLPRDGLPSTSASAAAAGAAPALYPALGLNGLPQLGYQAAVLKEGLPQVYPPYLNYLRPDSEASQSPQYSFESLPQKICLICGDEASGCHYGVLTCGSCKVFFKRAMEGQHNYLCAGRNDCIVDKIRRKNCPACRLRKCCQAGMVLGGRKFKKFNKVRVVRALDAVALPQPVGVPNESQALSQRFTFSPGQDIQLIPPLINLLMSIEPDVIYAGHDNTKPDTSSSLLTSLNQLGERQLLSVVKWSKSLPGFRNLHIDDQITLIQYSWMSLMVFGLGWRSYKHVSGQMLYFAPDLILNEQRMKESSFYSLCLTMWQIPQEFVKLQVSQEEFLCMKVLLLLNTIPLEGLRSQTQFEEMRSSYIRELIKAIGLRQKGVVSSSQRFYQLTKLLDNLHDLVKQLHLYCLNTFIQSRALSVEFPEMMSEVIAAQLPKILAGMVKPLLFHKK

On to `CCCCCC/C=C\CCCCCCCC(=O)O`, for which the Potency result in assay [1], in assay [2], in [3], in assay [4], in assay [5] and in assay [6] was “inactive” in each case. Also, the Potency entry in [8], in assay [9], in assay [10], in assay [11], in assay [12] and in [13] was “inactive” each time. Also, the Potency entry in [14], in assay [15], in [16], in assay [17] and in assay [19] was “inactive” in each case. In addition, the compound was classed as inactive in assay [7] and in [18].

In the case of `CC(C(=O)O)c1ccc2c(c1)[nH]c1ccc(Cl)cc12` (stereo not drawn), the Potency entry in assay [1], in assay [2], in assay [3], in assay [5], in assay [6] and in assay [8] was “inactive” each time. Also, the Potency entry in assay [9], in [11], in [12], in assay [14], in [15] and in [17] was “inactive” in each case. Besides, the Potency entry in [19] is “inactive”. Besides, the Potency in assay [4] is 29.8 µM (active). Further, the outcome in [7] and in assay [18] was inactive.

As to `CN(C)c1ccc(C(=C2C=CC(=[N+](C)C)C=C2)c2ccc(N(C)C)cc2)cc1`, the Potency result in [1] and in assay [6] was “inactive” throughout. Further, the Potency was 27.2 µM (active) and 37.6 µM (active) in [2]; 4.31 µM (active) and 13.7 µM (active) and 3.35 µM (active) in assay [3]; 10.8 µM (active) and 27.3 µM (active) and 13.3 µM (active) in assay [4]; 21.6 µM (active) and 27.3 µM (active) and 13.3 µM (active) in [5]; 8.59 µM (active) and 15.4 µM (active) and 5.96 µM (active) in [9]; 19.3 µM (active) in [11]. Further, the Potency in [12] is 24.2 µM (active) and 30.6 µM (active) and 21.1 µM (active); in assay [14], 19.4 µM (active) and 43.6 µM (active) and 19 µM (active); in [15], 19.4 µM (active) and 49 µM (active) and 23.9 µM (active). Also, the result in assay [20] and in assay [18] was inactive.

In the case of `FC(F)(F)c1cccc(Cl)c1`, the Potency result in assay [1], in assay [2], in assay [3], in assay [4], in assay [5] and in [6] was “inactive” in each case. The Potency result in assay [8], in [9], in assay [13], in assay [14], in assay [15] and in assay [16] was “inactive” in each case. The Potency result in [19] was “inactive”. For the same compound, the outcome in assay [20] and in assay [7] was inactive.

Consider `CC(C)(C)C1CCC(=O)CC1`, for which the Potency result in assay [1], in [2], in [3], in assay [4], in [6] and in [8] was “inactive” in each case. For the same compound, the Potency result in assay [9], in [10], in [11], in assay [14], in assay [15] and in [16] was “inactive” in each case. Further, the Potency result in [17] and in [19] was “inactive” in each case. Besides, the compound was classed as inactive in assay [7] and in assay [18].

With `CCC(CC)C(C)CCOC(C)=O` (stereo not drawn), the Potency entry in assay [1], in assay [2], in assay [3], in assay [4], in assay [5] and in assay [8] was “inactive” in each case. For the same compound, the Potency result in assay [9], in assay [10], in assay [11], in [12], in assay [13] and in [14] was “inactive” each time. In addition, the Potency entry in assay [15], in assay [16], in assay [17] and in assay [19] was “inactive” throughout. The result in assay [7] and in assay [18] was inactive.

In the case of `CC(=O)OCC=C(C)C`, the Potency entry in assay [1], in [2], in assay [3], in assay [4], in [6] and in [8] was “inactive” each time. In addition, the Potency result in assay [9], in assay [10], in [11], in [13], in [14] and in [15] was “inactive” each time. Besides, the Potency result in assay [16] and in [19] was “inactive” throughout. Besides, the result in assay [20] and in assay [7] was inactive.

For the compound `O=C(/C=C/c1ccccc1)OC/C=C/c1ccccc1`, the Potency entry in assay [1], in [2], in assay [3], in assay [4], in [5] and in assay [6] was “inactive” throughout. In addition, the Potency entry in assay [8], in [9], in [10], in [11], in assay [12] and in assay [13] was “inactive” in each case. The Potency result in assay [14], in assay [15], in [16], in [17] and in assay [19] was “inactive” each time. In addition, the outcome in assay [20], in [7] and in assay [18] was inactive.
